Molecules are shown by their SMILES. Values joined by “and” are separate entries in the source; they are usually repeats but may differ in a detail not shown here. Equal values may be shown once. Inconclusive results are not listed. Some structures have more than one record in an assay (separate samples or runs), and their calls can disagree. Active and inactive are the calls of the source. Unless noted, the call rests on the fitted dose curve; in most records, active means well fitted curve in the direction sought with a large enough effect in the repeat runs; inconclusive means weak or mixed curves; inactive means no such curve, though single readings can be large; an effect the other way counts as inactive or inconclusive.

The source of these data is PubChem BioAssay (Tox21).

Assay [1] in a line: A CellTox Green Cytotoxicity Assay to monitor cytotoxicity in HEK293 cells - 32 hour (AID 1224881). Further: nearly all actives have a fitted effect of over 40% in size. Further: potency means the concentration at half of the fitted maximal effect. The essentials: (§1)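 Read-out: fluorescence of a cell-impermeant cyanine dye staining DNA of dead cells, proportional to cytotoxicity. HEK293, 600 cells/well with reagent, compound (23 nL DMSO) added after 5 h; reads at 0, 8, 16, 24, 32, 40 h.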
A short description of assay [2]: A CellTox Green Cytotoxicity Assay to monitor cytotoxicity in HepG2 cells - 0 hour (AID 1224882). Further: nearly all actives have a fitted effect of over 35% in size. The essentials:
(§2)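 HepG2, 600 cells/well premixed w/ CellTox Green; 5 h settle, 37 C/5% CO2; pintool cpd add (DMSO); 37 C, 40 h; fluorescence read at 0, 8, 16, 24, 32, 40 h.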

The nature of assay [3]: A CellTox Green Cytotoxicity Assay to monitor cytotoxicity in HepG2 cells - 32 hour (AID 1224883). Further: nearly all actives have a fitted effect of over 50% in size. Further: potency means the concentration at half of the fitted maximal effect. Summed up:
as §2

The nature of assay [4]: qHTS RealTime-Glo MT Cell Viability Assay in HepG2 cells - 16 hour (AID 1224885). Further: nearly all actives have a fitted effect of over 50% in size. Further: potency means the concentration at half of the fitted maximal effect. Summed up: (§3)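 Viability was tracked continuously by NanoLuc luminescence from prosubstrate reduced by living HepG2 cells, at successive time points over 40 h of compound exposure. Cells with reagent were preincubated 5 h at 37 °C before compound addition.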
A short description of assay [5]: qHTS RealTime-Glo MT Cell Viability Assay in HEK293 cells - 24 hour (AID 1224886). Further: nearly all actives have a fitted effect of over 50% in size. Further: potency means the concentration at half of the fitted maximal effect. Summed up: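 Viability tracked continuously by luminescence as live cells reduce a prosubstrate for NanoLuc; HEK293 cells preincubated 5 h, compound-treated at 37 C, and read at 0, 8, 16, 24, 32 and 40 h.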
Assay [6] can be described thus: qHTS RealTime-Glo MT Cell Viability Assay in HEK293 cells - 8 hour (AID 1224887). Further: nearly all actives have a fitted effect of over 50% in size. Further: potency means the concentration at half of the fitted maximal effect. The essentials:
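Luminescence readout at each listed time point; HEK293, 600 cells/well, RealTime-Glo MT reagent added with cells; compounds pinned (23 nL in DMSO) after 5 h at 37 C; continuous culture at 37 C.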
Background: Quantitative high-throughput screening tests each substance at several concentrations.

Assay [7] can be described thus: A CellTox Green Cytotoxicity Assay to monitor cytotoxicity in HEK293 cells - 16 hour (AID 1224888). Further: nearly all actives have a fitted effect of over 35% in size. Summed up:
as §1

Assay [8] is described as follows: qHTS RealTime-Glo MT Cell Viability Assay in HepG2 cells - 0 hour (AID 1224889). Further: nearly all actives have a fitted effect of over 50% in size. Summed up:
as §3

A short description of assay [9]: A CellTox Green Cytotoxicity Assay to monitor cytotoxicity in HepG2 cells - 8 hour (AID 1224890). Further: nearly all actives have a fitted effect of over 45% in size. Further: potency means the concentration at half of the fitted maximal effect. The essentials: as §2
Assay [10] in a line: qHTS assay to identify small molecule antagonists of the estrogen receptor alpha (ER-alpha) signaling pathway using the BG1 cell line in the presence of 0.1 nM 17-beta-estradiol - cell viability counter screen (AID 1259241). Further: nearly all actives have a fitted effect of over 40% in size. Further: potency means the concentration at half of the fitted maximal effect. The essentials:
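Cells were plated and left 24 hr, compounds in DMSO were pinned in, 17beta-estradiol was added to 0.1 nM final, and after 22 hr CellTiter-Fluor reagent was added for 30 min before fluorescence was read.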

Assay [11] is described as follows: qHTS assay to identify small molecule antagonists of the androgen receptor (AR) signaling pathway using the MDA cell line in the presence of 0.5 nM R1881 - cell viability counter screen (AID 1259242). Further: nearly all actives have a fitted effect of over 45% in size. Further: potency means the concentration at half of the fitted maximal effect. Summed up: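 Live-cell protease fluorescence, CellTiter-Fluor, 30 min at 37C. Cells: MDA-kb2, 3,000/well, preincubated 5 hr. Compounds plus 0.5 nM R1881 final, 16 hr, 37C, 0% CO2.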

For assay [12], the target named is Estrogen receptor (Homo sapiens) (UniProt P03372). As to the kind of experiment: qHTS assay to identify small molecule antagonists of the estrogen receptor alpha (ER-alpha) signaling pathway using the BG1 cell line in the presence of 0.1 nM 17-beta-estradiol (AID 1259244). Further: nearly all actives have a fitted effect of over 50% in size. The essentials:
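Luminescence after ONE-Glo (30 min, room temperature) measured ERE-luciferase activity in VM7Luc4E2 cells treated 22 h with compound and 0.1 nM final 17beta-estradiol as stimulator.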

Assay [13] in a line: qHTS assay to identify small molecule HDAC inhibitors (AID 1259364). Further: potency means the concentration at half of the fitted maximal effect.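 Further: wild-type HCT-116 cells with endogenous class I/II HDAC activity; nearly all actives have a fitted effect of over 45% in size.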 Summed up:
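HCT-116 (wild type), 1,500 cells/well, overnight; compound 2 hr 37C 5% CO2; HDAC-Glo I/II reagent 30 min RT; luminescence readout.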

A short description of assay [14]: qHTS assay to identify small molecule HDAC inhibitors - cell viability counter screen (AID 1259365). Further: nearly all actives have a fitted effect of over 50% in size. Further: potency means the concentration at half of the fitted maximal effect. Summed up: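 Counter screen in wild-type HCT-116 cells: compounds dissolved in DMSO are pin-transferred onto overnight-plated cells and left 2hr at 37C. ATP-based CellTiter-Glo luminescence then measures viable cells.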
Assay [15] can be described thus: qHTS assay to identify small molecule agonists of the sonic hedgehog signaling (Shh) pathway - cell viability counter screen (AID 1259366). Further: nearly all actives have a fitted effect of over 50% in size. Further: potency means the concentration at half of the fitted maximal effect. Summed up:
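Cells are plated at 2,000 per well and left 4hr at 37C, 5% CO2 before compound addition. After 23hr of treatment, CellTiter-Fluor reagent is added for 1hr at 37C and fluorescence is measured.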

The nature of assay [16]: qHTS assay to identify small molecule antagonists of the sonic hedgehog signaling (Shh) pathway - cell viability counter screen (AID 1259367). Further: nearly all actives have a fitted effect of over 55% in size. Further: potency means the concentration at half of the fitted maximal effect. Summed up: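 Tox21 library chemicals were tested on a Gli1-Luc NIH/3T3 clone (2,000 cells/well) stimulated by conditioned medium; viability was quantified as fluorescence from CellTiter-Fluor reagent added at 23 hr.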
Assay [17] in a line: qHTS assay to identify small molecule agonists of the sonic hedgehog signaling (Shh) pathway (AID 1259368; calls by dose curve;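 further: NIH/3T3-derived 3T3Gli1-Luc cells carrying a stable Gli1-driven firefly luciferase reporter; series mostly up to about 92 µM; nearly all actives have a fitted effect of over 15% in size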). Summed up: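 Read-out: firefly luciferase luminescence from a Gli1 response element reporter stably integrated in NIH/3T3-derived 3T3Gli1-Luc cells, measured 30 min at room temperature after reagent addition. Compound exposure lasted 24 hr at 37 C, 5% CO2.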
Assay [18] in a line: A CellTox Green Cytotoxicity Assay to monitor cytotoxicity in HEK293 cells - 8 hour (AID 1224884). Further: nearly all actives have a fitted effect of over 35% in size. Further: potency means the concentration at half of the fitted maximal effect. Summed up:
as §1

A short description of assay [19]: qHTS assay to identify small molecule phospholipidosis (PLD) inducers (AID 1259344; active means well fitted curve in the direction sought with a large enough effect; an effect the other way counts as inactive or inconclusive). Summed up: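 Image-based: LipidTOX Red pit count/intensity per well and per cell; HepG2, 24 h compound at 37 C, PFA fixation, Hoechst counterstain.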

Sequence of Estrogen receptor (Homo sapiens) (P03372 whole entry, looked up): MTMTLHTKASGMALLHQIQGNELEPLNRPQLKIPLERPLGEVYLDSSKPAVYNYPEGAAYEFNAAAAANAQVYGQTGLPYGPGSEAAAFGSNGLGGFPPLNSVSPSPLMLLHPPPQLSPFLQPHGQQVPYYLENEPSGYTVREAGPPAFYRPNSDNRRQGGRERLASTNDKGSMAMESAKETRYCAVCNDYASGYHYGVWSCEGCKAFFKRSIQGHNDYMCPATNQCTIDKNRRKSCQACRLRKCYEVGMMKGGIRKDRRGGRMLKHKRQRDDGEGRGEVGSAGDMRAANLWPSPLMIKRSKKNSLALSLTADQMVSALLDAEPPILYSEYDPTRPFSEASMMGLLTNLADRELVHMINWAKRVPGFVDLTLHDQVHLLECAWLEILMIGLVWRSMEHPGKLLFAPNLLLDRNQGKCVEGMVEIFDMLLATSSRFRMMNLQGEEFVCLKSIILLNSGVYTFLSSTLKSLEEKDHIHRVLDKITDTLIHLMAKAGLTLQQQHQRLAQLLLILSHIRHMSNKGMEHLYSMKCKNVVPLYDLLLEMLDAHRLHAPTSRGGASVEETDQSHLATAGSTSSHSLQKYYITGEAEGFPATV

On to `CN(C)C(=O)Nc1cccc(OC(=O)NC(C)(C)C)c1`, for which the Potency result in assay [1], in assay [2], in assay [3], in assay [4], in [5] and in assay [6] was “inactive” throughout. Also, the Potency entry in assay [7], in assay [9], in assay [10], in [11], in assay [12] and in assay [13] was “inactive” each time. Also, the Potency result in assay [14], in assay [15], in assay [16] and in assay [17] was “inactive” in each case. Besides, the call in assay [8] was inactive.

For `[Cl-].[Cl-].[Hg+2]`, the Potency in assay [1] was 21.8 µM (active) and 6.92 µM (active); in assay [3], 24.4 µM (active) and 3.09 µM (active); in assay [18] it was “inactive and 15.5 µM (active)”; in assay [4], 48.8 µM (active) and 3.89 µM (active); in assay [6] it was 43.5 µM (active) and 3.47 µM (active); in assay [9] it was 48.8 µM (active) and 4.9 µM (active). Besides, the Potency in [10] was 27.2 µM (active) and 21.7 µM (active); in assay [11], 6.86 µM (active); in assay [13] it was 54.2 µM (active) and 34.4 µM (active); in assay [14] it was 68.2 µM (active); in [15], 682 nM (active) and 2.17 µM (active); in assay [16] it was 964 nM (active) and 1.93 µM (active). Besides, the Potency result in assay [2] and in [17] was “inactive” in each case. The molecule was called inactive in [19].

For `CCC(C)(C)c1ccc(O)c(C(C)(C)CC)c1`, the Potency in [1] was 48.5 µM (active) and 13.8 µM (active); in [3], 30.6 µM (active); in [18] it was 48.5 µM (active) and inactive; in [5] it was 43.2 µM (active); in [6], 24.3 µM (active); in [11] it was 67.8 µM (active). The Potency entry in assay [2], in assay [10], in assay [12], in [13], in assay [15] and in assay [16] was “inactive” throughout. In [17], the Potency entry is “inactive”. Moreover, the call in assay [8] was inactive.

Consider `CC(C)CCON=O`, for which the Potency entry in assay [2], in assay [3], in assay [18], in [4], in assay [5] and in assay [6] was “inactive” in each case. The Potency result in assay [9], in assay [10], in assay [11], in assay [13], in assay [14] and in assay [15] was “inactive” each time. For the same molecule, the Potency result in assay [16] and in assay [17] was “inactive” in each case. Further, the molecule was called inactive in assay [8] and in assay [19].

Consider `CC(=O)OC(c1ccccc1)C(Cl)(Cl)Cl` (configuration not stated), for which the Potency in assay [1] was 19.5 µM (active); in assay [3] it was 24.5 µM (active); in [18], 19.5 µM (active); in assay [9] it was 24.5 µM (active). Also, the Potency entry in assay [4], in assay [5], in assay [6], in assay [10], in assay [11] and in assay [12] was “inactive” in each case. Moreover, the Potency entry in assay [13], in assay [14], in assay [15], in assay [16] and in [17] was “inactive” each time. In assay [8], the molecule was called inactive.

On to `O=C(CCl)CCl`, for which the Potency entry in assay [2], in assay [18], in [4], in assay [6], in assay [7] and in assay [9] was “inactive” in each case. Also, the Potency entry in [10], in [12], in assay [13], in [16] and in [17] was “inactive” throughout. For the same molecule, the Potency was 22.7 µM (active) in [3]; 18 µM (active) and 19.5 µM (active) in assay [5]. For the same molecule, the call in assay [8] was inactive.

In the case of `CC(C)[C@@H](C(=O)O[C@@H](C#N)c1cccc(Oc2ccccc2)c1)c1ccc(Cl)cc1`, the Potency result in assay [1], in assay [2], in [3], in assay [18], in assay [4] and in [7] was “inactive” throughout. Also, the Potency result in [9], in assay [10], in assay [11], in assay [13], in assay [14] and in [15] was “inactive” each time. The Potency result in [16] and in [17] was “inactive” in each case. In addition, in assay [8], the molecule was classed as inactive.

On to `C=CCc1ccc(OC(=O)Cc2ccccc2)c(OC)c1`, for which the Potency result in [1], in assay [2], in assay [18], in assay [4], in assay [6] and in assay [7] was “inactive” throughout. Besides, the Potency entry in [9], in assay [10], in assay [11], in assay [13], in assay [14] and in [15] was “inactive” each time. In addition, the Potency entry in assay [16] and in [17] was “inactive” in each case. Also, the molecule was called inactive in assay [8].

For `CCCC[N+](CCCC)(CCCC)CCCC`, the Potency result in assay [1], in assay [2], in [3], in assay [18], in assay [4] and in assay [6] was “inactive” in each case. Besides, the Potency entry in assay [7], in assay [9], in assay [10], in [11], in [13] and in [14] was “inactive” in each case. Besides, the Potency entry in [15] and in [17] was “inactive” throughout. Further, in assay [8], the result was inactive.
